# From PubChem BioAssay AID624418 (National Center for Advancing Translational Sciences (NCATS), 2012)
# The campaign covered roughly 410,000 compounds. About 530 (0.13%) were called active. Another 5% or so got no clear call; they are omitted. The full list was thinned out, with actives kept by preference. Unmarked numbers belong to inactive results. Calls come from the whole dose curve; as a rule, active = well fitted inhibition curve with a large enough effect; inconclusive = small, poorly fitted or top-dose-only effect, or another doubt; inactive = no such curve, though single readings can be large or run the other way.
# Assay: qHTS of GLP-1 Receptor Inverse Agonists: Cytotox Screen;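 note: loss of luciferase light is scored as toxicity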
# Details: HEK293 cAMP-luciferase reporter cells, luminescence, 24 h; series mostly up to 38.3 µM; activity change, negative = inhibition: at the top concentration
# Outline: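 Seeding density was 200 cells/uL; after overnight-length (12 h) culture, 23 nL compounds went on for 24 h at 37 °C. Readout used a luciferase detection reagent, luminescence taken after 12 min at room temperature.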
# % is set by controls: 0 for no effect and ±100 for the full control effect; potency is the fitted concentration of half-maximal effect.
Compound,Potency,"activity change, negative = inhibition [%]"
COc1ccc(NC(=O)Cn2c(=O)n(CCC(C)C)c(=O)c3cccnc32)cc1Cl,–,-15.9
Cc1cn(C)c(CC(=O)NCc2ccccc2)c1C(=O)O,–,5.49
CC1CCCCN1CC(=O)N1CCCc2c1c(=O)oc1ccc(OCc3ccccc3)cc21 (centres undefined),–,25.7
COc1ccc(C2CC(=O)Nc3c2c(=O)nc2c(C)cccn32)cc1OC (centres undefined),–,-5.18
Cc1ccc(Nc2nnc(-c3ccc(C)c(S(=O)(=O)N4CCCCC4)c3)c3ccccc23)cc1,–,10.8
COc1ccc(CC(=O)N2N=C(C)CC2(O)C(F)(F)F)cc1 (centres undefined),6.31 µM (active),–
CCCCC(CC)CNC(=O)C1CCN(S(=O)(=O)c2cccc3nsnc23)CC1 (centres undefined),–,3.7
COc1cccc(NC(=S)NC(=O)c2c(Cl)c(C)nn2C)c1,–,0.241
O=C(NC1CCN(Cc2ccccc2)CC1)c1ccc(Cn2c(=O)c3ccccc3n(Cc3cccc(F)c3)c2=O)cc1,–,10.6
O=C(CCOc1ccccc1)N(Cc1cccnc1)c1nc2ccc(Cl)cc2s1,–,18.2
Cc1ccc(-n2ncc(C(=O)N(C)Cc3ccccc3)c2-n2cccc2)cc1,–,6.28
O=S(=O)(c1ccc2nc(N3CCN(c4cccc(Cl)c4)CC3)ccc2c1)N1CCCCC1,–,-3.17
N#C/C(=C\c1ccccc1F)c1nc2ccccc2c(=O)[nH]1,–,3.51
COc1ccc(C(=O)CSc2c(C(C)C)cnc3c2c(=O)n(C)c(=O)n3C)cc1,–,-5.41
CC(C)(C)OC(=O)N1CCC(c2c(C(=O)N3CCN(c4cccc(Cl)c4)CC3)cnn2-c2cccc(Cl)c2)CC1,–,1.54
CCCC1CCC(=NNC(=S)NCCc2ccccc2)CC1 (centres undefined),4.47 µM (active),–
CCCCCn1c(=O)[nH]c2cc(C(=O)Nc3cc(C)cc(C)c3)ccc2c1=O,–,-1.84
Cc1cccc(NC(=O)N2CCN(C)c3ncccc32)c1C,–,0.303
O=C(Cn1ncc2c3ccccc3n(Cc3ccccc3)c2c1=O)NC1CCCCCC1,–,1.54
CCn1cc(C(=O)NCc2ccc(C)cc2)c(=O)c2cc(S(=O)(=O)N3CCc4ccccc4C3)ccc21,–,-11.4
O=C1/C(=C\c2ccc([N+](=O)[O-])cc2)CS(=O)(=O)C/C1=C/c1ccc([N+](=O)[O-])cc1,3.16 µM (active),–
Cc1cc(C)cc(NS(=O)(=O)c2ccc3[nH]cc(C(=O)N4CCCCC4)c(=O)c3c2)c1,–,-4.69
Cc1csc(NC(=S)Nc2cccc(Cl)c2)n1,0.891 µM (active),–
Cc1ccc2nc(CNC(=O)c3ccccc3)[nH]c2c1,–,0.115
CCOc1ccc(N(Cc2ccccc2)C(=O)c2nc(SCC)ncc2Cl)cc1,–,1.37

Compound,Potency,"activity change, negative = inhibition [%]"
CCOc1ccc(C(NC(=O)c2cc(OC)c(OC)c(OC)c2)c2cc(Cl)c3cccnc3c2O)cc1 (centres undefined),–,-29
Clc1cccc(-n2ncc3c(NCCc4ccccc4)ncnc32)c1,–,-12.3
Cc1ccc(S(=O)(=O)NCc2nc3nc(C)cc(C)n3n2)cc1,–,2.32
CCc1ccccc1N1CN(Cc2ccco2)CNC1=S,–,1.02
COc1ccccc1NC(=O)CN1C(=O)c2ccccc2Sc2ccc(C(=O)N3CCCC3)cc21,–,2.54
CCCN(CCC)CCCNC(=O)Cn1ncc2c3ccccc3n(Cc3ccccc3)c2c1=O,–,-1.81
O=C(/C(=C/c1cccc(Cl)c1)c1nc2ccccc2[nH]1)c1ccccc1,10 µM (active),–
COc1ccc(-c2noc(CSc3nc4ccc(C)cc4[nH]3)n2)cc1,–,3.26
CCOC(=O)c1ccc(CN(Cc2ccccc2)S(=O)(=O)c2ccc(Cl)cc2)cc1,–,-0.273
O=C(NCCc1ccc(Cl)cc1)c1ccc2c(c1)N(Cc1ccc(F)cc1)C(=O)CS2,–,-10.6
CC(C)C12CN3CC(C(C)C)(CN(C1)C3c1ccc(OCc3ccccc3)cc1)C2=O (centres undefined),–,-5.12
CC(C)CC(=O)NCC(c1ccc2c(c1)OCO2)N1CCN(c2ccc(F)cc2)CC1 (centres undefined),–,0.505
CCN(CC)S(=O)(=O)c1ccc(C(=O)N=c2sc3cccc(OC)c3n2C)cc1,–,5.63
CCOc1ccc(S(=O)(=O)c2cn(Cc3ccc(OC)cc3)c3ccc(F)cc3c2=O)cc1,–,6.07
CCOc1cc(C(=O)NCCc2csc3nc(-c4ccc(C)cc4)nn23)cc(OCC)c1OCC,–,7.6
Cc1ccccc1-c1nc2cc(NC(=O)c3cccc(OCCC(C)C)c3)ccc2o1,–,-0.847
Cc1nc2c(-c3ccccc3)c(C)nn2c(C)c1CCC(=O)NCCc1ccccc1,–,2.89
Cc1ccc2oc3c(c(=O)c2c1)C(c1ccc([N+](=O)[O-])cc1)N(CCCN1CCOCC1)C3=O (centres undefined),–,3.33
Cc1cn(C)c(CC(=O)NCc2ccc(Cl)cc2)c1C(=O)O,–,-7.39
O=c1c2ccccc2n(Cc2cccc(Cl)c2)c(=O)n1Cc1ccccc1,–,0
Cc1ccc(S(=O)(=O)c2nnn3c2nc(N2CCN(c4ccccc4F)CC2)c2cc(Cl)ccc23)cc1C,–,-2.54
CCOC(=O)Cn1c(=O)n(C2CCCCC2)c2nc(-c3cccc(OC)c3)nc(C(N)=O)c21,–,1.53
CCOc1ccc(NC(=O)c2cc3c(=O)n(Cc4cccs4)ccc3nc2C)cc1,–,-11.3
CCCCN1CC(c2nc3ccccc3n2CCCCOc2ccc(C)cc2C)CC1=O (centres undefined),–,-18.1
